Measurements reported in PubChem BioAssay (Tox21).
Inconclusive results are not listed. Activity calls are given as the source filed them. Calls come from the whole dose curve; as a rule, active = well fitted activation curve with a large enough effect in the repeat runs; inconclusive = weak or mixed curves, or effect the other way; inactive = no such curve, though single readings can be large or run the other way.

Assay: qHTS assay to identify small molecule agonists of the retinoic acid receptor (RAR) signaling pathway (AID 1159553)
Conditions: C3RL4 RARE luciferase reporter, agonist, 6 h; series mostly up to 73.3 µM; activation: at the top concentration
Source text: National Center for Advancing Translational Sciences [NCATS] NIH Chemical Genomics Center [NCGC] U.S. Environmental Protection Agency [EPA] National Institutes of Environmental Health Sciences [NIEHS] National Toxicology Program [NTP] Assay overview: All-trans Retinoic acid (atRA) is the potent natural metabolite of retinol and plays an important role in normal embryonic development and maintenance of cellular phenotype in adult animals. atRA is the activating ligand for the retinoic acid receptors (RARs) which form heterodimers with retinoid X receptors (RXRs) on the retinoic acid response element (RARE). Through activation of the RAR/RXRs nuclear receptors, atRA regulates the transcription of a large number of protein-coding genes and regulatory RNAs. Intracellular levels of atRA are controlled by the retinol signaling pathway (RSP) that regulates the biosynthesis and catabolism of atRA to maintain physiological levels. Chemicals that interfere with the RSP can cause abnormal intracellular levels of atRA and therefore are potential developmental toxicants. To assess compounds for the potential adverse effect on embryonic development through interfering with retinol signaling, a cell-based RARE luciferase reporter gene assay was used. C3RL4 cell line (OARSA/CFSAN/FDA, Laurel, MD) was used to screen Tox21 10K compound library for identifying activators of the RSP.
Assay Protocol Summary: C3RL4 cells were seeded at 1,000/well in 5 uL of assay medium into white solid 1,536-well tissue culture plates (Greiner Bio-One North America Inc. Monroe, NC) using a Multidrop Combi (Thermo Scientific, Waltham, MA) dispenser. After incubation at 37 C and 5% CO2 for an overnight, 23 nL of compounds dissolved in DMSO, positive control or DMSO only were transferred by a Pintool station (Kalypsys, San Diego, CA). After 6 hr incubation at 37 C and 5% CO2, 5 uL of Amplite Luciferase reagent (AAT Bioquest Inc. Sunnyvale, CA) was added to each assay plate using a Flying Reagent Dispenser (FRD) (Aurora Discovery, San Diego, CA). Luminescence was quantified on a ViewLux plate reader (PerkinElmer, Waltham, MA) after 30 min incubation at room temperature.
% is set by controls: 0 for no effect and ±100 for the full control effect; potency is the fitted concentration of half-maximal effect.

| Compound | Potency | activation |
| --- | --- | --- |
| NNc1nc(-c2ccc([N+](=O)[O-])cc2)cs1 | 54.5 µM (active) |  |
| COC(=O)C1=C(C)NC(C)=C(C(=O)OCC(C)C)C1c1ccccc1[N+](=O)[O-] (stereo not given) |  | -6.44% (inactive) |
| CC(NN)c1ccccc1 (stereo not given) |  | 4.74% [at 34.3 µM] (inactive) |
| CN(C)[C@@H]1C(=O)C(C(N)=O)=C(O)[C@@]2(O)C(=O)C3=C(O)c4c(O)ccc(Cl)c4[C@@H](O)[C@H]3C[C@@H]12 |  | -2.12% (inactive) |
| Clc1ccc2nsnc2c1NC1=NCCN1 |  | -0.264% (inactive) |
| N=C1C=CC(=C(c2ccc(N)cc2)c2ccc(N)cc2)C=C1 |  | -3.85% (inactive) |
| Cc1ccc(-n2nc(C(C)(C)C)cc2NC(=O)Nc2ccc(OCCN3CCOCC3)c3ccccc23)cc1 | 18.8 µM (active) |  |
| CO[Si](CCCNc1ccccc1)(OC)OC |  | -0.917% (inactive) |
| Cc1oc(-c2ccccc2)nc1CCC(=O)c1ccc(CC2SC(=O)NC2=O)cc1 (stereo not given) |  | -0.15% (inactive) |
| O=C(Oc1ccccc1)c1ccccc1C(=O)Oc1ccccc1 |  | -8.84% (inactive) |
| O=c1[nH]cnc2nc[nH]c12 |  | 1% (inactive) |
| Nc1nc2ccccc2n1Cc1ccc(F)cc1 |  | -16.1% (inactive) |
| O=c1cc(-c2ccc(O)cc2)oc2cc(O)cc(O)c12 | 1.56 µM (active) |  |
| O=C(N/N=C/c1ccccc1O)c1ccncc1 | 29.8 µM (active) |  |
| CC(C)(C)C(=O)OCOC(=O)C1N2C(=O)CC2S(=O)(=O)C1(C)C (stereo not given) |  | 0.951% (inactive) |
| S=c1[nH]c2ccccc2s1 | 8.63 µM (active) |  |
| Clc1ccccc1C(c1ccccc1)(c1ccccc1)n1ccnc1 |  | -5.95% (inactive) |
| Cc1ccc2oc(CN(Cc3ccccc3)C(=O)Nc3c(F)cc(F)cc3F)c(-c3ccc(Cl)cc3)c2c1 |  | -8.01% (inactive) |
| COc1ccc(-c2ccc3cc(C(=O)O)ccc3c2)cc1C12CC3CC(CC(C3)C1)C2 | 0.0298 µM (active) |  |
| Oc1ccc(N=Nc2ccccc2)cc1 | 2.47 µM (active) |  |

| Compound | Potency | activation |
| --- | --- | --- |
| Nc1ccc2cc(S(=O)(=O)O)cc(O)c2c1N=Nc1ccccc1C(F)(F)F |  | 2.8% (inactive) |
| C=C(C)C(=O)OCC[N+](C)(C)C |  | -7.14% (inactive) |
| CCCCC(CC)COP(=O)(O)OCC(CC)CCCC (stereo not given) |  | -3.64% (inactive) |
| COc1ccc(C(=O)/C(Br)=C\C(=O)O)cc1 | 27.3 µM (active) |  |
| O=[N+]([O-])c1ccccc1Nc1ccccc1 |  | 2.4% (inactive) |
| Cc1onc(-c2ccccc2Cl)c1C(=O)N[C@@H]1C(=O)N2[C@@H]1SC(C)(C)[C@@H]2C(=O)O |  | -1.35% (inactive) |
| Cc1onc(-c2c(Cl)cccc2Cl)c1C(=O)N[C@@H]1C(=O)N2[C@@H]1SC(C)(C)[C@@H]2C(=O)O |  | -4.07% (inactive) |
| CN(C)c1ccc(C2(c3ccc(N(C)C)cc3)OC(=O)c3cc(N(C)C)ccc32)cc1 |  | -2.3% (inactive) |
| CC(=O)SC[C@@H](Cc1ccccc1)C(=O)NCC(=O)OCc1ccccc1 |  | -0.332% (inactive) |
| O=C(Nc1ccc(Oc2ccc(Cl)cc2)c(Cl)c1)c1cc(I)cc(I)c1O |  | -9.28% (inactive) |
| CS(=O)(=O)CCNCc1ccc(-c2ccc3ncnc(Nc4ccc(OCc5cccc(F)c5)c(Cl)c4)c3c2)o1 |  | -12% (inactive) |
| O=c1c(-c2ccccc2)c1-c1ccccc1 |  | -22.8% (inactive) |
| NNc1nc(-c2ccccc2)cs1 | 70.5 µM (active) |  |
| CCC(Cl)C(Cl)C(Cl)CC(Cl)C(Cl)C(C)Cl (stereo not given) |  | -3.79% (inactive) |
| CCCN(CCC)C(=O)C(CCC(=O)OCCCN1CCN(CCOC(=O)Cc2c(C)n(C(=O)c3ccc(Cl)cc3)c3ccc(OC)cc23)CC1)NC(=O)c1ccccc1 (stereo not given) |  | -5.65% (inactive) |
| CCN(C(=O)N(CC)c1ccccc1)c1ccccc1 |  | -3.61% (inactive) |
| COc1cccc2c1C(=O)c1c(O)c3c(c(O)c1C2=O)C[C@@](O)(C(=O)CO)C[C@@H]3O[C@H]1C[C@H](N)[C@H](O[C@@H]2CCCCO2)[C@H](C)O1 |  | -6.09% (inactive) |
| CN(C)CCCOC1(Cc2ccccc2)CCCCCC1 |  | -5.83% (inactive) |
| CCc1oc2ccccc2c1C(=O)c1cc(Br)c(O)c(Br)c1 |  | -3.87% (inactive) |
| CSc1ccc(C(=O)c2[nH]c(=O)[nH]c2C)cc1 |  | 9.34% (inactive) |
